Laboratory results: PubChem BioAssay AID1159580 (chemical genetic matrix, 2015)
The whole screen tested about 5,500 compounds, of which about 2,000 (36%) were called active. Inconclusive results (about 18%) are left out. The list shows a part of the results. A number with no mark means an inactive call. Cut-off read from the data, not from the text of the source: active = normalized growth mostly below about 0.91 (no sharp cut-off); inconclusive = no clear call, values can overlap the other calls; inactive = mostly above about 0.92.

Assay: chemical genetic growth profiling, strain panel (AID 1159580);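 note: tested at 20 µM; growth read once vehicle control cultures reached saturation at 30 °C; 1 = growth at the plate median or of vehicle wells; lower values mean less growth of the strain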
Conditions: growth OD
[1] = S. cerevisiae deletion strains, locus YAL013W, strain DEP1, active compounds read low
[2] = S. cerevisiae deletion strains, locus YBR229C, strain ROT2, active compounds read low
[3] = S. cerevisiae deletion strains, locus YDL101C, strain DUN1, active compounds read low
[4] = S. cerevisiae deletion strains, locus YDR150W, strain NUM1, active compounds read low
[5] = S. cerevisiae deletion strains, locus YEL061C, strain CIN8, active compounds read low
[6] = S. cerevisiae deletion strains, locus YGR078C, strain PAC10, active compounds read low
[7] = S. cerevisiae deletion strains, locus YHR030C, strain SLT2, active compounds read low
[8] = S. cerevisiae deletion strains, locus YHR087W, strain rtc3, active compounds read low
[9] = S. cerevisiae deletion strains, locus YJR043C, strain POL32, active compounds read low
[10] = S. cerevisiae deletion strains, locus YJR075W, strain HOC1, active compounds read low
[11] = S. cerevisiae deletion strains, locus YLR039C, strain RIC1, active compounds read low
[12] = S. cerevisiae deletion strains, locus YLR058C, strain SHM2 (second series), active compounds read low
[13] = S. cerevisiae deletion strains, locus YLR085C, strain ARP6, active compounds read low
[14] = S. cerevisiae deletion strains, locus YLR262C, strain YPT6, active compounds read low
[15] = S. cerevisiae deletion strains, locus YML094W, strain GIM5, active compounds read low
[16] = S. cerevisiae deletion strains, locus YMR219W, strain ESC1, active compounds read low
[17] = S. cerevisiae deletion strains, locus YMR263W, strain SAP30, active compounds read low
[18] = S. cerevisiae deletion strains, locus YNL153C, strain GIM3, active compounds read low
[19] = S. cerevisiae deletion strains, locus YNL298W, strain CLA4 (second series), active compounds read low
[20] = S. cerevisiae deletion strains, locus YNL322C, strain KRE1, active compounds read low
[21] = S. cerevisiae deletion strains, locus YNR030W, strain Alg12, active compounds read low
[22] = S. cerevisiae deletion strains, locus YPL055C, strain LGE1, active compounds read low
[23] = S. cerevisiae deletion strains, locus YPL241C, strain CIN2, active compounds read low
[24] = S. cerevisiae deletion strains, locus YPR135W, strain CTF4, active compounds read low

Compound `Cc1onc(-c2c(F)cccc2Cl)c1C(=O)c1ccc(F)cc1` has a normalized growth [1] of 0.939, a normalized growth [2] of 0.98 and a normalized growth [3] of 0.991. It also gave a normalized growth [4] of 0.963, a normalized growth [5] of 0.979 and a normalized growth [6] of 0.973. It also gave a normalized growth (S. cerevisiae deletion strains, locus YGR229C, strain SMI1, active compounds read low) of 0.969, a normalized growth [7] of 0.696 and a normalized growth [8] of 0.959. For the same compound, the normalized growth (S. cerevisiae deletion strains, locus YJL187C, strain SWE1, active compounds read low) was 0.975, the normalized growth [9] was 0.956 and the normalized growth [10] was 0.937. The normalized growth (S. cerevisiae deletion strains, locus YKL190W, strain CNB1, active compounds read low) was 0.974, the normalized growth [11] was 0.807 and the normalized growth [12] was 0.987. For the same compound, the normalized growth [13] was 0.8, the normalized growth [14] was 0.787 (active) and the normalized growth [15] was 0.972. For the same compound, the normalized growth [16] was 0.996, the normalized growth [17] was 0.978 and the normalized growth (S. cerevisiae deletion strains, locus YMR307W, strain GAS1, active compounds read low) was 0.708. For the same compound, the normalized growth [18] was 0.973, the normalized growth [19] was 0.93 and the normalized growth [20] was 0.97. The normalized growth [21] was 0.949, the normalized growth [22] was 0.929 and the normalized growth [23] was 0.964. The normalized growth [24] was 0.817 and the normalized growth (S. cerevisiae strains, strain wild type, active compounds read low) was 0.959.
Compound `CCN(CC)CCNC(=O)c1c(-c2c(Cl)cccc2Cl)noc1C` has a normalized growth [1] of 0.996, a normalized growth [2] of 1.01 and a normalized growth (S. cerevisiae deletion strains, locus YCL061C, strain MRC1, active compounds read low) of 1.02. The normalized growth [3] was 1, the normalized growth [4] was 0.903 and the normalized growth [5] was 1.04. For the same compound, the normalized growth [6] was 1.01, the normalized growth [7] was 1.07 and the normalized growth [8] was 0.998. For the same compound, the normalized growth [9] was 1.03, the normalized growth [10] was 0.982 and the normalized growth [11] was 1.16. For the same compound, the normalized growth [12] was 0.99, the normalized growth [13] was 1.05 and the normalized growth [14] was 1.15. It also gave a normalized growth [15] of 1.02, a normalized growth [16] of 1.01 and a normalized growth [17] of 0.992. The normalized growth [18] was 0.99, the normalized growth [19] was 1.05 and the normalized growth [20] was 1. It also gave a normalized growth [21] of 1.02, a normalized growth (S. cerevisiae deletion strains, locus YOL006C, strain TOP1, active compounds read low) of 1.03 and a normalized growth [22] of 0.99. For the same compound, the normalized growth [23] was 1.01 and the normalized growth [24] was 0.973.
